# Laboratory results published in PubChem BioAssay (NCI).
# The panel holds about 83,000 compounds, 20% with a hit somewhere; the sample as a whole holds those more often.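 Results are percent growth after 48 hours of single-concentration exposure. 100 means growth as in untreated cells, lower positive values show inhibition; negative values down to -100 show cell death.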 Unmarked numbers belong to inactive results. Activity calls are given as the source filed them. The calls were made as follows: active = growth percent below 10; inactive = the rest.
# Key:
# Assay in all cases: NCI-60 one-dose screen, 48 h (100 = growth as untreated, 0 = no growth, -100 = all killed)
# Conditions in all cases: 10 µM unless noted
# [1] = tested on: NCI-H23 lung
# [2] = tested on: NCI-H226 lung
# [3] = tested on: NCI-H322M lung
# [4] = tested on: HOP-62 NSCLC
# [5] = tested on: NCI-H460 lung
# [6] = tested on: HOP-92 NSCLC
# [7] = tested on: NCI-H522 lung
# [8] = tested on: A549/ATCC NSCLC
# [9] = tested on: 786-0 renal
# [10] = tested on: COLO 205 colon
# [11] = tested on: DU-145 prostate
# [12] = tested on: K-562 leukemia
# [13] = tested on: MALME-3M melanoma
# [14] = tested on: MDA-MB-231 breast
# [15] = tested on: RXF 393 renal
# [16] = tested on: SF-268 CNS
# [17] = tested on: SF-295 CNS
# [18] = tested on: SF-539 CNS
# [19] = tested on: UACC-257 melanoma
# [20] = tested on: M14 melanoma
Structure (SMILES),growth [1],growth [2] [%],growth [3] [%],growth [4] [%],growth [5] [%],growth [6],growth [7],growth [8] [%],growth [9] [%],growth [10],growth [11] [%],growth [12],growth [13],growth [14] [%],growth [15],growth [16] [%],growth [17],growth [18] [%],growth [19],growth [20]
COc1nc(/C=C\Nc2ccc3c(c2)OCCOCCOCCOCCO3)nc(OC)n1,85.7%,103,90.5,109,97.3,95.7%,109%,99.2,97.7,109%,97.2,101%,85%,91.2,100%,92.8,91.2%,96.9,105%,96.4%
COC(=O)c1sccc1-c1cc(O)c(C(=O)Nc2ccccc2)s1,83%,90.9,93.3,92.2,104,97.9%,90.9%,91.5,106,102%,99.1,91.6%,84.5%,91.5,115%,91.7,99.4%,98.8,91.6%,93.3%
Clc1ccc(Nc2nnc(CNc3ccccc3)c3ccccc23)cc1,9.95% (active),25,30.4,27.4,17.7,-19.3% (active),-5.92% (active),20.3,21.4,11.9%,19,5.39% (active),-13.8% (active),19.9,25.7%,20.9,14.3%,34,-6.49% (active),5.8% (active)
COC(=O)c1ccc2cc(OC)c(OC)cc2c1,102%,97.6,108,107,108,94.4%,98.9%,77.4,91.9,122%,116,115%,117%,127,97%,114,70.4%,116,103%,110%
N=C(N)c1ccc(OCCSCCOc2ccc(C(=N)N)cc2)cc1,36.2%,58.8,78.3,72.5,27.1,79.2%,48.5%,57.4,80.2,79.5%,71.7,54.3%,52.2%,82.1,105%,74.2,-33.5% (active),76.5,76.2%,75.3%
N#CSc1c[nH]c2ccc(/C=C/C(=O)/C=C(O)/C=C/c3ccc4[nH]cc(SC#N)c4c3)cc12,25.3%,31.6,96.9,28.1,12.5,-21.3% (active),-63.9% (active),12.4,13.9,-39.7% (active),29,-15.2% (active),20.7%,22.8,9.89% (active),35.5,57.3%,13.5,25.9%,-5.11% (active)
CCOC(=O)c1cnn(CC(C)O)c1NC(=O)NCc1ccccc1C(F)(F)F (stereo not given),98.8%,104,97.5,102,109,84.5%,60.8%,82.1,93.8,112%,105,86.3%,101%,105,111%,101,92.6%,98.3,89.7%,88.6%
